Assay results taken from PubChem BioAssay AID2279 (Southern Research Specialized Biocontainment Screening …, 2010).
Potency and affinity values are given separately. Calls of active or inactive are those of the source. Where a call stands in place of a potency, no number is given. No rule for the calls is given here.

Test: HIV-1 Env-mediated cell fusion inhibitors, dose response, CCR5-tropic Env (AID 2279)

Row | Structure (SMILES) | outcome
1 | O=C(O)CN1C(=O)/C(=C\c2ccccc2OCc2ccc(Cl)cc2Cl)SC1=S | inactive
2 | O=C1NN(c2ccc(Cl)cc2)C(=O)/C1=C\c1ccc(-c2cccc(C(=O)O)c2)o1 | inactive
3 | COc1ccc(NC(=O)c2c[nH]n3c(=O)cc(C4CCN(C(=O)OC(C)(C)C)CC4)nc23)cc1Cl | inactive
4 | O=C(COc1ccc(Cl)cc1)Nc1cc(NC(=O)COc2ccc(Cl)cc2)cc(C(=O)O)c1 | inactive
5 | O=C(O)c1[nH]c2ccccc2c1C(c1ccccc1)c1c(C(=O)O)[nH]c2ccccc12 | inactive
6 | CC(C)(C)OC(=O)N1CCC(c2cc(=O)n3[nH]cc(C(=O)Nc4ccc(F)c(Cl)c4)c3n2)CC1 | inactive
7 | O=C(CCN1C(=O)/C(=C/c2ccco2)SC1=S)Nc1ccc(C(=O)O)c(O)c1 | inactive
8 | O=C(O)c1cc(NC(=O)c2ccc(Br)cc2)cc(NC(=O)c2ccc(Br)cc2)c1 | inactive
9 | Cc1cc(C)cc(-n2cccc2/C=C2/C(=N)N3C(=NC2=O)SN=C3S(C)(=O)=O)c1 | inactive
10 | O=C(O)C1Nc2ccc(Br)cc2C2C=CCC12 (stereo unspecified) | inactive
11 | Cc1ccc2nc(N3C(=O)C(O)=C(C(=O)c4ccco4)C3c3cccc(O)c3)sc2c1 (stereo unspecified) | inactive
12 | CCN1C(=O)/C(=C\c2ccc(-c3ccc([N+](=O)[O-])cc3OC)o2)SC1=Nc1cccc(C(=O)O)c1 | inactive
13 | CCCCCOc1ccc(C2C(C(=O)c3ccc(C)o3)=C(O)C(=O)N2c2cc(C)on2)cc1 (stereo unspecified) | inactive
14 | COc1cc(/C=C2\C(=N)N3N=C(S(C)(=O)=O)SC3=NC2=O)cc(OC)c1OCCOc1ccccc1C | inactive
15 | CCOc1ccc2nc(NC(=O)CSc3nc(-c4ccccc4)c(C#N)c(=O)[nH]3)sc2c1 | inactive
16 | CCCCCCc1c(C)c2ccc(OCC(=O)N[C@@H](Cc3ccccc3)C(=O)O)cc2oc1=O | inactive

Row | Structure (SMILES) | outcome
17 | O=C(O)c1cc(-c2ccc(/C=N/Nc3ccc(Cl)cc3)o2)ccc1Cl | inactive
18 | Cc1ccccc1N/N=C/c1sc(=O)n(Cc2cccc(C(=O)O)c2)c1Cl | inactive
19 | COc1cc(/C=C2\C(=N)N3N=C(S(C)(=O)=O)SC3=NC2=O)cc(OC)c1OCCOc1cccc(C)c1 | inactive
20 | O=C(O)c1[nH]c2ccccc2c1C(c1c(F)cccc1Cl)c1c(C(=O)O)[nH]c2ccccc12 | inactive
21 | C=CCOC(=O)C1=C(C)N=c2s/c(=C3\C(=O)N(CC(=O)O)c4ccccc43)c(=O)n2C1c1ccc(OC)cc1 (stereo unspecified) | inactive
22 | Cc1cc(/C=C2/C(=N)N3C(=NC2=O)SN=C3S(C)(=O)=O)c(C)n1-c1ccccc1 | inactive
23 | COc1cc(/C=C2\C(=N)N3N=C(S(C)(=O)=O)SC3=NC2=O)ccc1OC(=O)c1ccco1 | inactive
24 | CCOC(=O)C1=C(C)N=c2s/c(=C\c3ccc(OCC(=O)O)c(OC)c3)c(=O)n2C1c1ccc(OC)cc1 (stereo unspecified) | inactive
25 | COc1ccc(-c2csc(NC(=O)CSc3nc(C)nc4sc(C(=O)O)c(C)c34)n2)cc1 | inactive
26 | COc1cc(/C=C2/C(=N)N3C(=NC2=O)SN=C3S(C)(=O)=O)ccc1OS(=O)(=O)c1ccccc1 | inactive
27 | O=C(O)COc1ccc(/C=C/C(=O)c2ccc(C3CCCCC3)cc2)cc1 | inactive
28 | CCOC(=O)c1sc(N2C(=O)C(O)=C(C(=O)c3ccco3)C2c2ccc([N+](=O)[O-])cc2)nc1C (stereo unspecified) | inactive
29 | N=C1/C(=C\c2ccc(-c3cccc(C(=O)O)c3)o2)C(=O)N=C2SC=C(c3ccccc3)N12 | inactive
30 | O=C(COc1cccc2ccccc12)Nc1ccc(Cl)cc1C(=O)O | inactive
31 | O=C1N/C(=N\S(=O)(=O)c2ccccc2)S/C1=C\c1cc([N+](=O)[O-])ccc1O | inactive
